# Reference: PubChem BioAssay AID743286 (National Center for Advancing Translational Sciences (NCATS), 2014)
# Hit rate of the full screen: of about 1,100 compounds, about 340 (31%) were called active. Another 40% or so got no clear call; they are omitted. The call rests on the fitted dose curve; in most records, active means well fitted inhibition curve with a large enough effect; inconclusive means small, poorly fitted or top-dose-only effect; inactive means flat fitted curve, though single readings scatter. These entries were drawn from the full list. A call without a number means that no potency is given here.
# Target: Phosphatidylinositol 5-phosphate 4-kinase type-2 alpha (Homo sapiens) (UniProt P48426)
# Experiment: qHTS for Inhibitors of PI5P4K: Confirmation in Primary Assay; further: nearly all actives have a fitted effect of over 65% in size
# Details: PI5P4Kalpha enzyme, ADP-Glo luminescence, 60 min; series mostly up to 76.9 µM
# Procedure, shortened: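 Kinase rxn: PI5P4Kα + substrate, 5 µM ATP, pH 7.4 HEPES/EGTA/CHAPS, 5% DMSO, 60 min RT. Detection ADP-Glo, luminescence. Controls without substrate or without enzyme.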
# Potency means the concentration at half of the fitted maximal effect.
# Chain of Phosphatidylinositol 5-phosphate 4-kinase type-2 alpha (Homo sapiens) (P48426 whole entry, looked up): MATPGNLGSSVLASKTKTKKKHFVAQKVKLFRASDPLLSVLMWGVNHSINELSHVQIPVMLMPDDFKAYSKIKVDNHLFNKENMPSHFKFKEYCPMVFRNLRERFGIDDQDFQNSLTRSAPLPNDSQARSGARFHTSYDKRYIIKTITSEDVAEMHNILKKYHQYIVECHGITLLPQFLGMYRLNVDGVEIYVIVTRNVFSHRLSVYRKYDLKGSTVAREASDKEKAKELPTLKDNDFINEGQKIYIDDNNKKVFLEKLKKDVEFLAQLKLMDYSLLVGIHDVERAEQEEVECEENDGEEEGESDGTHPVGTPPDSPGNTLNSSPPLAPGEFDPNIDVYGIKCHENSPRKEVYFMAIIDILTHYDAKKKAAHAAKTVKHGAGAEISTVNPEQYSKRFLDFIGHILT
row,SMILES,Potency
1,O=C(NCC1CCCCC1)c1cccc([N+](=O)[O-])c1,inactive
2,O=C(OCC(=O)N1CCCCCC1)c1ccc(Cl)c(S(=O)(=O)N2CCCC2)c1,inactive
3,O=C(NC1CCC(O)CC1)c1cc(-c2ccco2)nc2ccccc12 (stereo not drawn),12.6 µM (active)
4,O=S(=O)(c1ccccc1)c1nc(-c2ccco2)oc1N1CCCCCC1,inactive
5,COC(=O)C1CCN(C(=O)c2cc(-c3ccco3)nc3ccccc23)CC1,3.98 µM (active)
6,CCN1CCN(Cc2ccc(NC(=O)c3ccc(C)c(NC(=O)c4cc(-c5ccc(Br)cc5)n[nH]4)c3)cc2C(F)(F)F)CC1,28.2 µM (active)
7,Nc1nc(Nc2ccccc2F)sc1C(=O)c1ccccc1,14.1 µM (active)
8,CCOC(=O)c1nnn(-c2ccccc2)c1C,inactive
9,COc1cc(CNc2ccc(N3CCCC3)cc2)cc(Cl)c1OC,inactive
10,O=S(=O)(Nc1ccc(-c2nc3cccnc3s2)cc1)c1ccc(Cl)s1,14.1 µM (active)
11,CC[C@]12c3[nH]c4cc(-c5ccco5)ccc4c3CCN1C(=O)[C@@H](CC(=O)NCCC1=CCCCC1)C[C@@H]2C(=O)N1CCN(C(=O)c2ccco2)CC1,inactive
12,CCCn1c(SCC(=O)N2c3ccccc3Sc3ccccc32)nc2c1c(=O)n(C)c(=O)n2C,inactive
13,Cc1cc2nc(NC(=O)C3(C)CCN3C(=O)C(C)C)[nH]c2cc1C (stereo not drawn),inactive
14,Cc1sc(NC(=O)c2sc3nc4c(C)cccc4cc3c2N)c(C#N)c1C,11.2 µM (active)
15,COc1ccc(Br)cc1C(=O)Nc1cccc(NC(=O)c2ccco2)c1,inactive
16,Cc1nn(-c2ccccc2)c2nc(=O)n(-c3ccccc3)cc12,inactive
17,Cc1ccc(S(=O)(=O)N2[C@@H](c3ccc(C(C)(C)C)cc3)C(C(=O)O)=CC[C@H]2c2ccc(C(C)C)cc2)cc1,inactive
18,O=C(Nc1ccc(O)c2c(=O)cc(-c3ccccc3Cl)oc12)c1ccc(Cl)c(Cl)c1,inactive
19,Cc1ccc(-c2csc(NC(=O)c3ccc(Br)cc3)c2C(=O)O)cc1,14.1 µM (active)
20,O=c1c2c3c(sc2[nH]c(=S)n1Cc1ccco1)CCC3,7.08 µM (active)
21,Cc1ccc(-c2nc3c(c(=O)[nH]c(=O)n3Cc3ccccc3)n2C)o1,5.62 µM (active)

row,SMILES,Potency
1,O=C(CCS(=O)(=O)c1ccc(Br)cc1)NCc1ccc(F)cc1,inactive
2,COc1ccc(S(=O)(=O)N2CCN(C(=O)C3COc4ccccc4O3)CC2)cc1 (stereo not drawn),10 µM (active)
3,O=C(O)c1cccc(NC(=O)c2cn(-c3ccccc3)nc2-c2cc3ccccc3o2)c1,14.1 µM (active)
4,CCN(CC)CCCCCC(=O)Nc1ccccc1C(=O)Nc1ccccc1,inactive
5,O=C(Cc1ccc(S(=O)(=O)N2CCOCC2)s1)Nc1nc2c(s1)CCCC2,14.1 µM (active)
6,CCN1CCN(C(=O)Cn2nc(-c3ccc(Cl)cc3)ccc2=O)CC1,inactive
7,CC1(C(=O)NS(=O)(=O)C2CC2)CCN(C(=O)c2ccccc2F)C1 (stereo not drawn),inactive
8,Oc1c(C(c2ccccc2)N2CCOCC2)ccc2ccccc12 (stereo not drawn),3.98 µM (active)
9,COc1ccccc1Nc1ccc2c(O)cc(S(=O)(=O)O)cc2c1,3.16 µM (active)
10,NC(=O)C1CCN(c2cc(Cl)nc(N)n2)CC1,inactive
11,CNC(=O)c1nc(C)n(-c2ccc(Cl)cc2Cl)n1,inactive
12,O=C(OCc1nnc(-c2ccccc2)o1)c1ccc2ccccc2n1,inactive
13,COc1ccc2c(c1)C=C(CN1CCN(Cc3ccccc3C)C(CCO)C1)CO2 (stereo not drawn),inactive
14,O=C(Oc1ccc(N(Cc2cccs2)C2=NS(=O)(=O)c3ccccc32)cc1)c1ccccc1Cl,inactive
15,O=C(c1ccc(F)cc1)c1cc2ccc(O)cc2oc1=O,10 µM (active)
16,COc1ccc(CNC(=O)CCCn2nc(C)c([N+](=O)[O-])c2C)cc1OC,inactive
17,COc1ccccc1N(CC(=O)NCc1ccco1)S(=O)(=O)c1ccc(C)cc1,15.8 µM (active)
18,COCCN(CC(=O)NCC1CCCO1)C(=O)CCC(=O)Nc1ccccn1 (stereo not drawn),inactive
19,CCc1ccccc1N1CSC2=C(C#N)C(c3ccccc3F)CC(=O)N2C1 (stereo not drawn),14.1 µM (active)
20,FC(F)(F)C1=Nc2cccc3cccc(c23)N1,3.98 µM (active)
21,Cc1cc(C(=O)Nc2cccc3c2O[C@@H](CN(C)S(C)(=O)=O)[C@H](C)CN([C@@H](C)CO)C3=O)n(C)n1,inactive

row,SMILES,Potency
1,Cc1ccc(C(CCN(Cc2ccccc2)C(=O)c2ccco2)c2ccco2)cc1 (stereo not drawn),14.1 µM (active)
2,Cc1c(C(=O)O)sc2ncnc(N3CCCCC3C)c12 (stereo not drawn),10 µM (active)
3,CC1CCCCC1NC(=O)COC(=O)c1c2c(nc3ccccc13)/C(=C\c1ccco1)CC2 (stereo not drawn),1.26 µM (active)
4,COCCOC(=O)c1[nH]c2c(c1C)C(=O)CC(c1ccco1)C2 (stereo not drawn),15.8 µM (active)
5,Cc1ccc(CNC(=O)c2ccc(-n3cccc3)cc2)cc1,12.6 µM (active)
6,CC(C)(C)NC(=O)Nc1ccc(Cn2cc(C(F)(F)F)ccc2=O)cc1,inactive
7,O=C(CSc1nncn1-c1ccccc1)Nc1ccc(N2CCOCC2)cc1,inactive
8,COc1ccccc1NC(=O)CSc1sc2c(O)cc(=O)[nH]c2c1C#N,10 µM (active)
9,O=C(Cn1cc(COc2ccc(Br)cc2[N+](=O)[O-])nn1)c1ccc(O)cc1,inactive
10,COc1ccc(S(=O)(=O)N2CCCC(C(=O)Nc3cccnc3)C2)cc1Cl (stereo not drawn),inactive
11,COc1ccc2nc(-c3ccco3)c(-c3ccco3)nc2c1,10 µM (active)
12,COc1ccc(CCNC(=O)CNCC(c2ccccc2)N(C)C)cc1OC (stereo not drawn),inactive
13,CCn1nc(CC(=O)Nc2nnc(CC(=O)N3CCOCC3)s2)c2ccccc2c1=O,inactive
14,O=[N+]([O-])c1ccc(-c2cc(-c3ccc(Cl)cc3)n[nH]2)cc1,inactive
15,COc1cccc(CNc2nc(NC(C)C)nc3ccsc23)c1,inactive
16,NS(=O)(=O)c1ccc(CCNC(=O)c2ccc3nccnc3c2)cc1,14.1 µM (active)
17,c1cc2c(cc1C1=NNC(=NC3CC3)SC1)OCCO2,28.2 µM (active)
18,CCN(CC)C(=O)c1[nH]cnc1C(=O)Nc1ccc(OC)cc1,inactive
19,CC(=O)NC(c1cccs1)c1cc([N+](=O)[O-])c2cccnc2c1O (stereo not drawn),12.6 µM (active)
20,CC1CCCC(C)N1C(=O)COC(=O)CNC(=O)c1ccccc1 (stereo not drawn),inactive
21,O=C(Nc1ccc(-c2nc3ncccc3o2)cc1)c1ccco1,inactive
